Type in all cases: functional
Experiment [1] relates to Plasmodium falciparum. Kind of experiment: GSK_TCMDC: Inhibition of Plasmodium falciparum 3D7 in whole red blood cells, using parasite LDH activity as an index of growth. Test compounds present at 2uM.
In experiment [2] the test system is Plasmodium falciparum. Kind of experiment: GSK_TCMDC: Inhibition of Plasmodium falciparum Dd2 in whole red blood cells, using parasite LDH activity as an index of growth. Test compounds present at 2uM.
Experiment [3] concerns HepG2. Put plainly: GSK_TCMDC: Percent inhibition of human HepG2 cell line. Test compounds present at 10uM.

Structures are written as SMILES.

In general, Inhibition refers to the percentage by which the read-out fell short of the control. Higher therefore signals strong suppression. `CCCCCCCCOc1c(OCC)cc(Cc2cnc(N)nc2N)cc1OCC`: the Inhibition is on record as 80% in experiment [1], 0% in experiment [2] and 25% in experiment [3].
The corresponding values for `CC(C)(C)OC(=O)/C=C(\C(=O)OCc1ccc([N+](=O)[O-])cc1)c1csc(NC(c2ccccc2)(c2ccccc2)c2ccccc2)n1` are 96%, 97% and 2%.
The matching figures for `Cc1[nH]c(C)c(-c2ccc(OCc3cc(C(F)(F)F)cc(C(F)(F)F)c3)nc2)c(=O)c1Br`: 98%, 96% and 28%.
With `O=C(Nc1ccc(OC2CCN(Cc3ccc(F)cc3)C2)c(Cl)c1)c1ccoc1.O=C(O)C(F)(F)F` (stereo not drawn), the Inhibition in experiment [1] came to 90%; in experiment [2], 90%; in experiment [3], 13%.
For `CN(C1CCC(NC(=O)/C=C/c2ccccc2)CC1)C1CC2(CCN(C(=O)OC(C)(C)C)CC2)c2ccccc21` (stereo not drawn), the Inhibition in experiment [1] turned out to be 95%; in experiment [2], 95%; in experiment [3], 16%.
For `Cl.FC(F)(F)c1ccc(COc2cc(Cl)ccc2Cn2ccnc2)cc1`, the Inhibition in experiment [1] amounted to 95%; in experiment [2] it was 0%; in experiment [3], 13%.
On to `Nc1ncc(-c2ccc(Cl)c(Cl)c2)c(N)n1`, for which the values for the Inhibition in experiment [1], in experiment [2] and in experiment [3] were 94%, 0% and 65%, respectively.
The matching figures for `COc1ccc2nccc([C@@H](O)CN3CCC(NC(=O)/C(=C/c4ccccc4)c4ccc(-c5ccccc5)cc4)CC3)c2c1`: 94%, 38% and 4%.
Turning to `O=C(/C=C/c1cc(C(F)(F)F)ccc1F)NCCCCCN1CCC(c2c[nH]c3ccccc23)CC1`, the Inhibition in experiment [1] is recorded as 88%; in experiment [2], 4%; in experiment [3], 39%.
The corresponding values for `O=C(O)C(F)(F)F.O=S(=O)(NCCN1CCCC1)c1ccc(-c2ccc(CNCc3ccccc3)cc2)cc1F` are 83%, 39% and 35%.
The matching figures for `COc1cc2nc(N3CCC(CNC(=O)c4ccc(-c5ccc(C#N)cc5)cc4)CC3)nc(N)c2cc1OC`: 100%, 99% and 21%.
The corresponding values for `O=C(NCc1ccc(C(=O)NC2CCCCCC2)cc1)c1ccc(O)c(-c2ccc(Cl)c(Cl)c2)c1` are 83%, 21% and 0%.
Take `Cc1cc(C)n2nc(C(=O)Nc3cc(C(F)(F)F)ccc3N3CCOCC3)nc2n1`: the Inhibition came to 94% in experiment [1], 91% in experiment [2] and 2% in experiment [3].
The matching figures for `CCNC(C)(C)CN(Cc1ccc(-c2ccc(C(F)(F)F)cc2)cc1)C(=O)Cn1c(CCc2cccc(F)c2F)nc(=O)c2ccccc21.O=C(O)C(O)C(O)C(=O)O`: 97%, 70% and 47%.
The corresponding values for `Cc1nn(-c2ccccc2)c2c1C(c1ccc(C(C)C)cc1)N1C(=N2)N(Cc2ccccc2)c2ccccc21` (stereo not drawn) are 95%, 37% and 7%.
Regarding `COc1ccc2nccc([C@@H](O)CN3CCC(NCc4cc5cccc(O)c5[nH]4)CC3)c2c1.O=C(O)C(=O)O`, the Inhibition came to 100% in experiment [1], 35% in experiment [2] and 0% in experiment [3].
The corresponding values for `COc1ccc(Nc2cc(C)nc(Nc3ccc(NC(C)=O)cc3)n2)cc1` are 98%, 31% and 16%.
The matching figures for `N=C(N)NC(=O)Nc1cc(Br)c(Br)c(Br)c1`: 100%, 89% and 0%.
The matching figures for `CCOc1ccc(-c2nonc2NC(=O)c2ccco2)cc1OCC`: 97%, 77% and 3%.
On to `COc1cccc2cc(C(=O)N[C@@H](CC(C)C)C(=O)NC3CC[C@@H](C)N(C(=O)Nc4ccncc4)CC3=O)oc12` (stereo partly drawn), for which the Inhibition in experiment [1] was found to be 95%; in experiment [2], 90%; in experiment [3], 7%.
Regarding `CCCCCCc1c(C)nc2cc(OC)ccc2c1O`, the Inhibition in experiment [1] was found to be 97%; in experiment [2], 97%; in experiment [3], 10%.
Turning to `CN1CCN(c2ccc(CNc3ccc4ncc(-c5ccc(OC(F)(F)F)cc5)n4n3)cc2)CC1`, the Inhibition in experiment [1] stood at 94%; in experiment [2] it was 87%; in experiment [3], 13%.
As to `COc1c(CN2CCCC2)cccc1-c1cc2c(-c3ccc(C(=O)O)c(C(C)C)c3)ccnc2[nH]1.O=C(O)C(F)(F)F`, the Inhibition is 99% in experiment [1], 98% in experiment [2] and 56% in experiment [3].
The corresponding values for `Cc1ccc(N)cc1-c1nc(NC2CC(C)(C)NC(C)(C)C2)nc2c1ccc(=O)n2-c1c(F)cccc1F` are 98%, 1% and 0%.
The corresponding values for `Cc1noc(C)c1-c1cccc(CNCc2ccc(-c3ccc(-c4nc5cc(F)ccc5[nH]4)s3)cc2)c1.O=C(O)C(F)(F)F` are 100%, 93% and 45%.
The corresponding values for `CC(C)C(=O)n1ncc2c3c(N)nc(N)nc3ccc21` are 87%, 3% and 0%.
Regarding `CCCOc1ccc(-c2nonc2NC(=O)c2ccccc2OC)cc1OCCC`, the results for the Inhibition in experiment [1], in experiment [2] and in experiment [3] were 98%, 82% and 23%, respectively.
For `CCC1(C)N=C(N)N=C(N)N1c1ccc(Cl)cc1.Cl` (stereo not drawn), the values for the Inhibition in experiment [1], in experiment [2] and in experiment [3] were 95%, 0% and 7%, respectively.
`COc1nc2c(CCN3CC[C@@H](NCc4cc(C#N)c5c(c4)CCO5)[C@@H](O)C3)ccnc2cc1F.Cl`: the Inhibition in experiment [1] is reported as 92%; in experiment [2] it was 35%; in experiment [3], 21%.
In the case of `CC1CN(c2ccc3occ(C(=O)Nc4ccc(-c5ccncc5)c(Cl)c4)c3c2)CC(C)N1C.Cl` (stereo not drawn), the Inhibition in experiment [1] came out at 100%; in experiment [2] it was 96%; in experiment [3], 14%.
For the compound `COc1cc2nc(Nc3ccc(N4CCOCC4)cc3)nc(N)c2cc1OC.Cl`, the Inhibition in experiment [1] turned out to be 95%; in experiment [2], 10%; in experiment [3] it was 8%.
The corresponding values for `Cc1cc(Nc2cccc(Cl)c2)nc2ccc(NC(=O)c3ccc(=O)[nH]c3)cc12` are 100%, 23% and 12%.
The corresponding values for `Cc1cc2ccc(-c3cccc(CN)c3)cc2nc1N.Cl` are 100%, 1% and 0%.
The corresponding values for `Cc1nc(Nc2ccc(F)cc2)nc(N2CCc3ccccc3C2C)c1CO` (stereo not drawn) are 100%, 95% and 0%.
On to `CCCc1ccc(N2C(N)=NC(N)=NC2(C)C)cc1.Cl`, for which the Inhibition came out at 94% in experiment [1], 0% in experiment [2] and 59% in experiment [3].
The matching figures for `CC(C)NCC(=O)Nc1cccc(C(=O)Nc2cccc(C(F)(F)F)c2)c1`: 97%, 89% and 6%.
Turning to `Cc1cc(C(=O)OCC(=O)Nc2c(C)n(C)n(-c3ccccc3)c2=O)c(C)n1-c1ccc(F)cc1`, the Inhibition was 100% in experiment [1], 99% in experiment [2] and 0% in experiment [3].
Take `CCOc1cc(C)c(C2CCN(CCCCNC(=O)c3ccc(NC(=O)c4ccc(Cl)cc4)cc3)CC2)cc1C`: the values for the Inhibition in experiment [1], in experiment [2] and in experiment [3] were 100%, 87% and 10%, respectively.
The matching figures for `COc1cc2nc(Nc3ccc4c(ccn4Cc4ccccc4)c3)nc(Nc3ccc4c(ccn4Cc4ccccc4)c3)c2cc1OC`: 89%, 80% and 0%.
The corresponding values for `COc1ccc(C(=O)CCC(=O)N(Cc2ccc(-c3ccc(CNCc4cccnc4)cn3)cc2)C2CCN(Cc3ccccc3)CC2)cc1F.O=C(O)C(F)(F)F` are 94%, 26% and 30%.
On to `Cc1cccc2nc(-c3ccc(-c4cccc(NC(=O)c5cnn6cccnc56)c4)cc3)[nH]c12`, for which the Inhibition in experiment [1] is 91%; in experiment [2], 29%; in experiment [3], 100%.
The matching figures for `CC(C)C1=NC(=O)c2cc([N+](=O)[O-])ccc2CN1`: 98%, 0% and 6%.
The corresponding values for `CCNc1cc(C(=O)N[C@@H](Cc2ccccc2)[C@H](O)CNCCc2ccccc2)cc(N2CCCC2=O)c1.O=C(O)C(F)(F)F` are 92%, 46% and 0%.
For `CCN1CCN(c2cc(C)c3cc(NC(=O)c4cccc(OC)c4)ccc3n2)CC1`, the Inhibition came to 99% in experiment [1], 15% in experiment [2] and 5% in experiment [3].
The matching figures for `O=C(N[C@H]1CCN(CCc2ccc(O[C@H]3CCNC3)cc2)C1)c1ccc(Cl)c(Cl)c1.O=C(O)C(F)(F)F`: 96%, 5% and 18%.
With `O=C(Cc1n[nH]c(=O)c2ccccc12)Nc1cccc(C(=O)Nc2cccc(C(F)(F)F)c2)c1`, the Inhibition in experiment [1] amounted to 97%; in experiment [2], 90%; in experiment [3] it was 0%.
The matching figures for `Br.CCCc1cc(OCCCOc2ccccc2)ccc1OCCCON1C(=N)N=C(N)NC1(C)C`: 94%, 96% and 68%.
For `Cc1ccc(O)cc1C[C@@H]1C(=O)CC[C@@]2(C)[C@H]1CC[C@]2(C)O`, the Inhibition in experiment [1] was determined as 96%; in experiment [2] it was 0%; in experiment [3], 4%.
The corresponding values for `COc1cccc(NC(=O)NC2CCN(c3ccnc(Nc4ccc(F)cc4)n3)C2)c1` (stereo not drawn) are 100%, 71% and 9%.
On to `CCCC(=O)Nc1ccc(OCCCCN(Cc2ccccc2C(F)(F)F)c2ccc(C(F)(F)F)c(C#N)c2)cc1`, for which the Inhibition in experiment [1] is reported as 94%; in experiment [2], 94%; in experiment [3], 6%.
Turning to `CC(C)(C)c1nn(-c2ccccc2)c2[nH]c(=O)c(CNCc3ccccc3)cc12`, the figures for the Inhibition in experiment [1], in experiment [2] and in experiment [3] were 90%, 91% and 5%, respectively.
Turning to `CN1CCN(c2cc3c(Nc4ccc5c(cnn5Cc5ccccc5)c4)ncnc3cn2)CC1`, the Inhibition is 88% in experiment [1], 35% in experiment [2] and 9% in experiment [3].
The corresponding values for `CCN(CCCN1CCCCC1)c1cc(C)nc(Nc2ccc(C)c(Br)c2)n1.O=C(O)C(F)(F)F` are 100%, 98% and 42%.
Consider `CN(C)CCCc1cc(NC(=O)Nc2cccc(Cl)c2Cl)ccc1I.Cl`, for which the Inhibition in experiment [1] came to 100%; in experiment [2] it was 45%; in experiment [3] it was 12%.
On to `COc1cc2nc(N3CCC(CCCC4CCNCC4)CC3)nc(NCc3ccccn3)c2cc1OC.O=C(O)C(F)(F)F`, for which the figures for the Inhibition in experiment [1], in experiment [2] and in experiment [3] were 100%, 6% and 2%, respectively.
Turning to `FC(F)(F)c1ccc2[nH]c(-c3ccc(-c4cccc(CN5CCCCC5)c4)cc3)nc2c1.O=C(O)C(F)(F)F`, the Inhibition is 100% in experiment [1], 99% in experiment [2] and 22% in experiment [3].
The matching figures for `O=C(NCc1ccccn1)C(c1cc2ccccc2o1)N1CCN(C(c2ccccc2)c2ccccc2)CC1` (stereo not drawn): 95%, 68% and 17%.
The corresponding values for `COc1ccc(CNCc2cccc(-c3cccc(-c4nc5ccccc5[nH]4)c3)c2)cc1.O=C(O)C(F)(F)F` are 100%, 50% and 24%.
In the case of `CC(=O)Nc1cccc(Nc2nccc(-c3c(-c4cccc(NC(=O)c5c(F)cccc5F)c4)nn4ncccc34)n2)c1`, the figures for the Inhibition in experiment [1], in experiment [2] and in experiment [3] were 96%, 51% and 83%, respectively.
The corresponding values for `O=C(Nc1ccc(Cl)cc1)c1ccc(S(=O)(=O)NCC2CCN(CC3CCCCC3)CC2)cc1.O=C(O)C(F)(F)F` are 93%, 8% and 40%.
With `CCOc1ccc(C(C)NC(=O)C2COc3ccccc3O2)cc1OCC` (stereo not drawn), the Inhibition in experiment [1] is on record as 100%; in experiment [2], 100%; in experiment [3], 0%.
